Inconclusive results are not listed. Where a call stands in place of a potency, no number is given. Calls of active or inactive are those of the source. Calls follow the shape of the dose curve; as a rule, active = well fitted inhibition curve with a large enough effect; inconclusive = small, poorly fitted or top-dose-only effect; inactive = flat fitted curve, though single readings scatter.
Experiments:
Assay in all cases: qHTS profiling for inhibitors of Plasmodium falciparum proliferation (AID 504749); also: nearly all actives have a fitted effect of over 60% in size
Details in all cases: P. falciparum in erythrocytes, SYBR Green DNA, 72 h; series mostly up to 28.7 µM
[1] = test system: DFO2036
Procedure, shortened: (§1)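 Each compound contacts P. falciparum-infected red blood cells for 72 h at 37 C; lysis buffer (Tris, EDTA, saponin, Triton X, SYBR Green I) is added and fluorescence measured next morning; values normalized to controls.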

[2] = test system: DIV14
Procedure, shortened: as §1

[3] = test system: DIV17
Procedure, shortened: as §1

[4] = test system: Dd2
Procedure, shortened: as §1

[5] = test system: ECU
Procedure, shortened: as §1

[6] = test system: FAB9
Procedure, shortened: as §1

[7] = test system: HB3
Procedure, shortened: as §1

[8] = test system: ICS
Procedure, shortened: as §1

[9] = test system: JCK
Procedure, shortened: as §1

[10] = test system: DIV30
Procedure, shortened: as §1

[11] = test system: GB4
Procedure, shortened: as §1

[12] = test system: N140
Procedure, shortened: as §1

[13] = test system: P93_24
Procedure, shortened: as §1

[14] = test system: P94_40
Procedure, shortened: as §1

[15] = test system: PC26
Procedure, shortened: as §1

[16] = test system: PC49
Procedure, shortened: as §1

[17] = test system: SC27B
Procedure, shortened: as §1

[18] = test system: TAB109
Procedure, shortened: as §1

[19] = test system: PAD
Procedure, shortened: as §1

[20] = test system: PC15
Procedure, shortened: as §1
Potency is read from the fitted curve at half-maximal effect.

| SMILES | Potency [1] | Potency [2] | Potency [3] | Potency [4] | Potency [5] | Potency [6] | Potency [7] | Potency [8] | Potency [9] | Potency [10] | Potency [11] | Potency [12] | Potency [13] | Potency [14] | Potency [15] | Potency [16] | Potency [17] | Potency [18] | Potency [19] | Potency [20] |
| --- | --- | --- | --- | --- | --- | --- | --- | --- | --- | --- | --- | --- | --- | --- | --- | --- | --- | --- | --- | --- |
| O=C(CCN1CCN2CCCC2C1)N1c2ccccc2Sc2ccc(Cl)cc21 (stereo unspecified) | inactive | 4.26 µM (active) | 5.36 µM (active) | 6.31 µM (active) | 14.1 µM (active) | inactive | inactive | 5.01 µM (active) | inactive |  |  |  |  |  |  |  |  |  |  |  |
| CCOC(=O)c1c(N)sc2c1CCN(Cc1ccccc1)C2 | 7.08 µM (active) | 2.69 µM (active) | 7.57 µM (active) | 7.94 µM (active) | 7.08 µM (active) | 4.47 µM (active) | 3.55 µM (active) | 5.01 µM (active) | 11.2 µM (active) | 13.5 µM (active) | 4.26 µM (active) | 12.6 µM (active) | 5.01 µM (active) | 5.62 µM (active) | 5.36 µM (active) | 5.01 µM (active) | 10 µM (active) | 4.47 µM (active) |  |  |
| CC(=O)Nc1ccc(S(=O)(=O)Nc2ccc([N+](=O)[O-])cc2)cc1 | inactive | inactive | inactive | inactive | inactive | inactive | inactive | inactive | inactive |  | inactive | inactive | inactive | inactive | inactive | inactive | inactive | inactive | inactive | inactive |
| CCCCCN=C(N)N/N=C/c1c[nH]c2ccc(OC)cc12 | 5.01 µM (active) | 2.69 µM (active) | 1.51 µM (active) | 3.16 µM (active) | 8.91 µM (active) |  | 3.16 µM (active) | 1.26 µM (active) |  | 12 µM (active) | 5.36 µM (active) | 4.47 µM (active) | 3.16 µM (active) | 2.82 µM (active) | 12 µM (active) |  | 12.6 µM (active) | 4.47 µM (active) | 6.31 µM (active) | 5.62 µM (active) |
| CC(=O)NO | inactive | inactive | inactive | inactive | inactive | inactive | inactive | inactive | inactive | inactive | inactive | inactive | inactive | inactive | inactive | inactive | inactive | inactive | inactive | inactive |
| NS(=O)(=O)c1ccc(Cl)c(S(N)(=O)=O)c1 | inactive | inactive | inactive | inactive | inactive | inactive | inactive | inactive | inactive | inactive | inactive | inactive |  |  | inactive | inactive | inactive | inactive | inactive | inactive |
| OC1C(O)C(O)C(O)C(O)C1O (stereo unspecified) | inactive | inactive | inactive | inactive | inactive | inactive | inactive | inactive | inactive | inactive | inactive | inactive |  | inactive | inactive | inactive | inactive | inactive | inactive | inactive |
| Cc1cccc(C)c1NC(=O)c1ccccc1C(=O)O | inactive | inactive | inactive | inactive | inactive | inactive | inactive | inactive | inactive | inactive | inactive | inactive | inactive | inactive | inactive | inactive | inactive | inactive | inactive | inactive |
| O[C@@H](c1cc(C(F)(F)F)nc2c(C(F)(F)F)cccc12)[C@H]1CCCCN1 | 0.0355 µM (active) | 0.0338 µM (active) | 0.0338 µM (active) | 0.0282 µM (active) | 0.0126 µM (active) | 0.0708 µM (active) | 0.0562 µM (active) | 0.0089 µM (active) | 17.8 µM (active) | 0.0338 µM (active) | 0.0269 µM (active) | 0.01 µM (active) | 0.0316 µM (active) | 0.0126 µM (active) | 0.0478 µM (active) |  | 0.0251 µM (active) | 0.0158 µM (active) | 0.0112 µM (active) |  |
| CC(C)(C)NC[C@H](O)COc1nsnc1N1CCOCC1 | 6.31 µM (active) | 3.38 µM (active) | 3.38 µM (active) | 5.62 µM (active) | 7.94 µM (active) |  | 3.55 µM (active) | 1.26 µM (active) |  |  | 7.57 µM (active) | 3.98 µM (active) | 3.55 µM (active) | 3.16 µM (active) | 12 µM (active) |  | 12.6 µM (active) | 5.01 µM (active) | 6.31 µM (active) | 2.24 µM (active) |
| COc1cc(N)c(Cl)cc1C(=O)NC1CCN(Cc2ccccc2)CC1 | inactive | inactive | inactive | inactive | inactive | inactive | inactive | inactive | inactive |  |  | inactive | inactive | inactive |  | inactive | inactive | inactive | inactive | inactive |
| O=C(Nc1cccc(C2=NCCN2)c1)Nc1cccc(C2=NCCN2)c1 | 1.78 µM (active) | 3.01 µM (active) | 4.26 µM (active) | 0.891 µM (active) | 3.16 µM (active) |  | 10 µM (active) | 2.24 µM (active) | 5.01 µM (active) | 13.5 µM (active) | 3.79 µM (active) | 4.47 µM (active) | 1.78 µM (active) | 1.12 µM (active) | 8.49 µM (active) | 5.62 µM (active) |  | 2.82 µM (active) | 3.16 µM (active) | 3.98 µM (active) |
| Cc1nc(-c2ccc(Cl)cc2)oc1COC(C)(C)C(=O)O | inactive | inactive | inactive | inactive | inactive | inactive | inactive | inactive | inactive | inactive | inactive | inactive | inactive | inactive | inactive | inactive | inactive | inactive | inactive | inactive |
| N/C(=N\N=C\c1ccc(Cl)cc1)N/N=C/c1ccc(Cl)cc1 | 3.16 µM (active) | inactive | inactive |  |  |  |  | 2.24 µM (active) |  | inactive |  |  |  |  | inactive | inactive | 12.6 µM (active) | 6.31 µM (active) |  |  |
| O=C1C(O)=C(O)C(=O)C(O)=C1O | inactive | inactive | inactive | 10 µM (active) | inactive | inactive | inactive |  | inactive | inactive | inactive | inactive | inactive | inactive | inactive | inactive | inactive | inactive | inactive | inactive |
| CN(C)CCC[C@@]1(c2ccc(F)cc2)OCc2cc(C#N)ccc21 | inactive | inactive | inactive |  | inactive | inactive | inactive | inactive | inactive | inactive | inactive | inactive | inactive | inactive | inactive | inactive | inactive | inactive | inactive | inactive |
| O=C(O)C(Cc1cc(I)c(O)c(I)c1)c1ccccc1 (stereo unspecified) | inactive | inactive | inactive | inactive | inactive | inactive | inactive | inactive | inactive | inactive | inactive | inactive | inactive | inactive | inactive | inactive | inactive | inactive | inactive | inactive |
| COc1ccc(CCN(C)CCCN2CCc3cc(OC)c(OC)cc3CC2=O)cc1OC | inactive | inactive | inactive |  | inactive | inactive | inactive |  | inactive | inactive | inactive | inactive |  | inactive | inactive | inactive | inactive | inactive | inactive | inactive |
| C#C[C@]1(O)CC[C@H]2[C@@H]3CCc4cc(OC)ccc4[C@H]3CC[C@@]21C | inactive | inactive | inactive | inactive | inactive | inactive | inactive |  | inactive | inactive | inactive | inactive | inactive | inactive | inactive | inactive | inactive | inactive | inactive | inactive |
| CC(=O)OCC(=O)[C@H]1CC[C@H]2[C@@H]3CCC4=CC(=O)CC[C@]4(C)[C@H]3CC[C@]12C | inactive | inactive | inactive | inactive | inactive | inactive | inactive |  | inactive | inactive | inactive | inactive | inactive | inactive | inactive | inactive | inactive | inactive | inactive | inactive |
